Data reported in PubChem BioAssay (NCATS).

Target: Glucocorticoid receptor (Homo sapiens) (UniProt P04150)
Test: GR-GFP Redistribution (AID 450)
Conditions: U2OS GR-GFP nuclear translocation, laser cytometry, 2 h; series mostly up to 20.6 µM;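 active = compounds whose dose series gives a full or clear partial fitted curve of increased nuclear translocation; inconclusive = weak partial curve or effect only at the top dose; inactive = no dose-dependent translocation response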
Potency is the fitted concentration of half-maximal effect.

Sequence of Glucocorticoid receptor (Homo sapiens) (P04150 whole entry, looked up): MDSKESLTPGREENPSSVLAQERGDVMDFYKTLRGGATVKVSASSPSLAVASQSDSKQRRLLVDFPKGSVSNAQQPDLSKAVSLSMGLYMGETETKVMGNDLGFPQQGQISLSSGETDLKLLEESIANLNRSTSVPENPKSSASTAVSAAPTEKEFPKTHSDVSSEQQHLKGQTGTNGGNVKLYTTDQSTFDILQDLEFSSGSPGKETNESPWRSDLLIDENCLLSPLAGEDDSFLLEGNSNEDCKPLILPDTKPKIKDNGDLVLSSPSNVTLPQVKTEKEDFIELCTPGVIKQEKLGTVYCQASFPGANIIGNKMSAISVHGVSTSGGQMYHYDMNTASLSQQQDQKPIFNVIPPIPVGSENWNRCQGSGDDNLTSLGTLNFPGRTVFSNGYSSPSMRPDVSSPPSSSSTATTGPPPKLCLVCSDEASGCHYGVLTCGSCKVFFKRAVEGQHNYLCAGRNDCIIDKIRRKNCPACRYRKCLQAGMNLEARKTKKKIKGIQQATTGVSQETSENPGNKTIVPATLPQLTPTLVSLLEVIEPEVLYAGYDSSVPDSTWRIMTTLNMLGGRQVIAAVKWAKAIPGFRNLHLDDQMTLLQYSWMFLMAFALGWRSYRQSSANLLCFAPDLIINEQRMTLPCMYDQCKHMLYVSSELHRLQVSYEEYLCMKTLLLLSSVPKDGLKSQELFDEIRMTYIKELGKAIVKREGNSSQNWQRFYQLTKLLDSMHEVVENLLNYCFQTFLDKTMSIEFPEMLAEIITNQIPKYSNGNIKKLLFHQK

Potency, inactive:
CC/C(C)=C1\SC(N2CCN(C(C)=O)CC2)=NC1=O > 20.6 µM
CCOc1ccc(C2C(C(=O)c3ccc(C)o3)=C(O)C(=O)N2CCN2CCOCC2)cc1OC (centres undefined) > 20.6 µM
CN(C)CC(O)COc1ccc(-c2ccc(C#N)cc2)cc1 (centres undefined) > 20.6 µM
Cc1c(-c2cccs2)[n+](=O)c2c(n1[O-])CCCC2 > 20.6 µM
Cc1nccn1-c1cc(C(C)C)c(C#N)c2nc3ccccc3n12 > 20.6 µM
CCc1nnc(NC(=O)c2c(O)c3c([nH]c2=O)CCCC3)s1 > 20.6 µM
CCCCCCOc1ccc(N2C(=O)CC(N3CCN(C(=O)c4ccco4)CC3)C2=O)cc1 (centres undefined) > 20.6 µM
Cc1ccc(OCC(=O)NCC(=O)n2nc(C)cc2C)cc1 > 20.6 µM
O=c1c(-c2ccc(Cl)cc2)[n+]([O-])c2ccccc2n1O > 20.6 µM
